Hits are enriched below; roughly 2.7% of the tested compounds scored in any of these assays.
HEK293 tox = cytotoxicity in counter-screen for GLP-1R inverse agonists; HEK293 cAMP-luciferase reporter cells, luminescence, 24 h; 410,000 compounds, 0.13% hits; Potency, µM (titrated, usually from 38.3 µM), for the others: at the highest dose activity change, negative = inhibition, most hits filed as inhibitors; AID 624418;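 also: loss of luciferase light is scored as toxicity; % is scaled to controls: 0 for no effect and ±100 for the full control effect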
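A 23 nL compound transfer followed 12 hours of cell culture at 37 deg C; exposure then lasted 24 hr. Luciferase assay detection reagent was dispensed and plates read for luminescence after a 12 min room-temperature wait.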
GLP1R ag = agonists of human GLP-1 receptor; P43220; HEK293 GLP-1R CRE-luciferase, luminescence, 4-6 h; cells express a hypersensitive GLP-1R form; Potency, µM (series often up to 45.6 µM), for inactives: top-dose activation, usual class: activators; 380,000 compounds, 0.007% hits; AID 624172; also: % of control where 0% means no effect
TrxR1 substrate = substrates of rat thioredoxin reductase 1 | purified TrxR1 substrate turnover, NADPH consumption readout | O89049 | 390,000 compounds, 0.01% hits | Potency, µM (titrated, usually from 114 µM), inactives show top-dose activity change, negative = substrate turnover; also: % is scaled to controls: 0 for no effect and ±100 for the full control effect; nearly all actives have a fitted effect of over 50% in size
Target sequence (O89049 whole entry, looked up): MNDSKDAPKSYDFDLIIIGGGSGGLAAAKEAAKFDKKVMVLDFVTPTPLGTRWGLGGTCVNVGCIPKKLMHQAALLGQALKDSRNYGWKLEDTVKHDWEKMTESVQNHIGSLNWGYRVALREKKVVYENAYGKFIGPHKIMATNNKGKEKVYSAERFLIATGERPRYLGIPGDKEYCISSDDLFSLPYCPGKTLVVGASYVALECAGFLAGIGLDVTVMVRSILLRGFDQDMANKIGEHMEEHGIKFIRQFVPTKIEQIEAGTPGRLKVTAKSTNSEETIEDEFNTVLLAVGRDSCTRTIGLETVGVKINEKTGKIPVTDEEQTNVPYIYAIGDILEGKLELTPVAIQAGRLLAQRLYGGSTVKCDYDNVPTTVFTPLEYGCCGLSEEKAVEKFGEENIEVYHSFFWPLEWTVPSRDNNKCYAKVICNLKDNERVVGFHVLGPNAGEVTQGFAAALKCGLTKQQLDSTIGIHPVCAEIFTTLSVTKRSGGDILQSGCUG
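Rat TrxR1, dispensed at 90 nM, was prereduced with 400 uM NADPH (final) for 5 min at ~22 deg C, then incubated with compound 15 min before 400 uM selenite. A first-read NADPH fluorescence drop versus no-compound background flagged substrates.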
TrxR1 inh = rat TrxR1 inhibition; recombinant rTrxR1, NADPH fluorescence consumption, selenite substrate; Potency, µM (highest dose often 114 µM), without a hit: top-dose activity change, negative = inhibition, hits mostly inhibitors; O89049; 390,000 compounds, 1% hits; AID 588453; also: % is scaled to controls: 0 for no effect and ±100 for the full control effect; nearly all actives have a fitted effect of over 65% in size
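Rat TrxR1 (90 nM in the dispensed reagent) was pre-reduced with 400 uM NADPH for 5 min at room temperature, then incubated with compound for 15 min. After 400 uM selenite was added, NADPH fluorescence (Ex 340/Em 450 nm) was followed for 8 min.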
GLP-1R inv ag = inverse agonists of human GLP-1 receptor | P43220 | HEK293 GLP-1R CRE-luciferase, luminescence, 24 h; GLP-1R form is constitutively active | Potency, µM (highest dose often 38.3 µM), without a hit: at the highest dose activity change, negative = inhibition, actives largely listed as inhibitors | 410,000 compounds, 1.6% hits; also: % is scaled to controls: 0 for no effect and ±100 for the full control effect; nearly all actives have a fitted effect of over 55% in size
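Inverse agonists were sought by their lowering of basal cAMP reporter luciferase output in HEK293 cells stably carrying constitutively active human GLP-1R, after 24 h compound treatment.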
mIDH1 inhibitor = blocks human mutant IDH1 R132H enzyme; O75874; IDH1-R132H enzyme, NADPH consumption, diaphorase/resazurin fluorescence; Potency, µM (series often up to 76.6 µM), for the others: top-dose activity change, negative = inhibition, most hits filed as inhibitors; 390,000 compounds, 0.093% hits; AID 602179; also: % is scaled to controls: 0 for no effect and ±100 for the full control effect; nearly all actives have a fitted effect of over 65% in size
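IDH1-R132H (0.5 ug/mL dispensed) in pH 7.5 Tris buffer was preincubated 30 min with compound, then given a substrate mix of 0.016 mM NADPH and 2 mM alpha-KG for 80 min at room temperature; remaining NADPH was read by diaphorase/resazurin fluorescence.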
Numbers without * were called inactive; ? = inconclusive; . = no result given; [ ] = dose if it differs, or a comment. Calls follow the shape of the dose curve; as a rule, active = well fitted curve in the direction sought with a large enough effect; inconclusive = small, poorly fitted or top-dose-only effect, or another doubt; inactive = no such curve, though single readings can be large; an effect the other way counts as inactive or inconclusive. Potency is read from the fitted curve at half-maximal effect.

SMILES	HEK293 tox	GLP1R ag	TrxR1 substrate	TrxR1 inh	GLP-1R inv ag	mIDH1 inhibitor
COC(=O)N/N=C/c1cc(Cl)c(OCc2ccc(F)cc2)c(OC)c1	10.4%	-5.3%	-2.3%	8.9%	-4.8%	2.5%
CC(=O)c1cnn(-c2ccc(Cl)cc2)c1C	5.0%	6.3%	2.2%	22.7%	0.8%	-6.1%
Cc1cc(C)c(C)c(N=Nc2nc3ccccc3n2C)c1C	?	19.2%	-12.4%	-12.3%	7.94µM*	7.0%
COc1cc(C2CC(=O)N(Cc3ccc(F)cc3)c3ccccc3S2)cc(OC)c1OC (configuration not stated)	4.3%	-7.2%	-7.3%	21.5%	11.2µM*	-9.1%
CC(=O)N1CCc2cc(C(=O)CN3CCC(C)CC3)ccc21	1.5%	-4.1%	-6.2%[57.1 µM]	?	58.8%	13.9%
Cc1cc(N2CCCCC2C)nc(-c2ccccc2O)n1 (configuration not stated)	-1.0%	21.6%	31.3%	53.0%	11.2µM*	8.8%
N[C@H]1CN(c2c(F)cc3c(=O)c(C(=O)O)cn(C4C[C@@H]4F)c3c2Cl)CC12CC2 (some centres not stated)	.	-3.8%	.	.	.	.
CCCc1cc(C(=O)Nc2ccc(C(=O)c3ccc(F)cc3)cc2)n(C)n1	-4.3%	-2.7%	4.0%	24.7%	8.91µM*	8.2%
Cc1c(OCC(=O)N2CCC(C(=O)O)CC2)ccc2c3c(c(=O)oc12)CCC3	12.9%	0.8%	95.3%	14.1µM*	6.5%	3.7%
Cc1cc(C)c(Cn2c(CCNC(=O)c3ccco3)nc3ccccc32)c(C)c1	0.3%	.	-1.3%	4.6%	?	-11.2%
COc1ccc(NC(=O)CN(Cc2ccccc2)S(=O)(=O)c2ccc(C)cc2)cc1Cl	-5.0%	.	-6.9%	16.5%	10µM*	-6.3%
Cc1ccc(NC(=O)Cn2c(=O)n(Cc3ccco3)c(=O)c3sc4ccccc4c32)c(C)c1	2.4%	0.2%	6.8%	20.4%	8.0%	-2.1%
CN(C)c1ccc(-c2ccnc3c2CC(C)(C(=O)NCc2cccs2)O3)cc1 (configuration not stated)	?	-1.4%	.	.	?	.
COc1ccccc1-n1nc(-c2ccccc2)c2cnc3cc(C(F)(F)F)ccc3c21	1.7%	0.8%	-6.3%	-5.5%	-10.6%	5.5%
Cc1ccc(NC(=O)C2(c3ccccc3)CCCC2)nc1	-7.5%	0.2%	8.4%	15.0%	3.55µM*	-3.7%
CC1=C(/C=C/C(C)=C/C=C/C(C)=C\C(=O)O)C(C)(C)CCC1	-3.2%	-3.5%	3.0%[57.1 µM]	35.5µM*	-28.4%	-4.2%
COc1ccc(OC)c(CCNC(=O)CCCn2c(=O)c3cccn3c3ccccc32)c1	-6.6%	.	-2.2%	12.1%	0.6%	-7.8%
CCC(Oc1ccc(F)cc1)C(=O)Nc1nc(-c2ccc(F)cc2)ns1 (configuration not stated)	-23.7%	.	-4.5%	27.4%	10µM*	-11.7%
CC1CCc2nc(N)c(C#N)c(-c3cccnc3)c2C1 (configuration not stated)	7.5%	-2.6%	11.2%	11.5%	0.891µM*	-0.8%
N#CC(C#N)=C1C=CC=CN1/C(=C\c1ccco1)C(=O)c1ccc(Br)cc1	-2.3%	-7.4%	-4.6%	1.12µM*	?	2.0%
O=C(O)c1ccc(NC2=C(Cl)C(=O)c3ccccc3C2=O)cc1	-16.8%	-2.0%	-4.8%	0.501µM*	2.5%	-7.7%
CN(C)/C=C1\C=Cc2ccccc21	.	.	-5.1%	2.24µM*	.	.
Cc1cc(C(=O)Nc2cccc(C(=O)O)c2)oc1C	-1.0%	-32.0%	9.0%[57.1 µM]	11.5%[57.1 µM]	1.26µM*	2.2%
Cc1ccc(S(=O)(=O)N(CC(=O)Nc2cccnc2)c2cc(Cl)ccc2C)cc1	-26.4%	.	-7.3%	4.5%	10µM*	?
CCCOc1ccc(N2C(=O)CC(SCC(N)C(=O)OCC)C2=O)cc1 (configuration not stated)	2.2%	-0.2%	3.9%	12.9%	9.0%	0.3%

High-throughput results from PubChem.
